Compound activity (PubChem BioAssay)
Rows were chosen to be rich in hits. Some 11% of all compounds tested hit in one or more screens of this group.
RORg inh: qHTS for inhibitors of ROR gamma transcriptional activity | Nuclear receptor ROR-gamma (Mus musculus), P51450 | Drosophila S2 Gal4-RORgamma UAS-luciferase reporter, 20 h | Potency, µM (top dose mostly 53.6 µM), inactives show at the top dose activity change, negative = inhibition, hits mostly inhibitors | hit rate 5.4% among 310,000; note: potency is the fitted concentration of half-maximal effect; % is set by controls: 0 for no effect and ±100 for the full control effect; nearly all actives have a fitted effect of over 60% in size
Target sequence (P51450 whole entry, looked up, the tested form may be a part): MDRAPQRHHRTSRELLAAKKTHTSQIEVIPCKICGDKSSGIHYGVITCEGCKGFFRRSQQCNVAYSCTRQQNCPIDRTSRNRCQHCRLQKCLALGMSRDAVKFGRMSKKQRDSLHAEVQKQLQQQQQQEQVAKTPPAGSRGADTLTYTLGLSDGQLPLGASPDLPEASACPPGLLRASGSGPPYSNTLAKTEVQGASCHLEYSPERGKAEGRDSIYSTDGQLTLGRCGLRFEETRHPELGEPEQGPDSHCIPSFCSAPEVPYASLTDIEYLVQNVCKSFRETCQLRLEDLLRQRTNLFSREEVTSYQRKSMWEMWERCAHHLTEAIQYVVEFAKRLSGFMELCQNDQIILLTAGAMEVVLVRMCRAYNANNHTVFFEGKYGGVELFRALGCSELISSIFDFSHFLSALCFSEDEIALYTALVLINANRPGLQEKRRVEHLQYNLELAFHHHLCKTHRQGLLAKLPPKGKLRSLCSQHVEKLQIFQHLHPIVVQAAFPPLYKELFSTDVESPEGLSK
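Stably transfected Drosophila Schneider cells are the test system, with ROR gamma fused to Gal4 and luciferase under UAS control; luminescence is read after 20 hr of 700 uM copper sulfate induction at ambient temperature.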
Gal4-VP16 FLuc: VP16 counterscreen qHTS for inhibitors of ROR gamma transcriptional activity; AID 2546, 2010; hit rate 3.5% among 310,000; Drosophila S2 Gal4-VP16 UAS-luciferase, luminescence, 20 h; Potency, µM (series often up to 53.6 µM), inactives show at the highest dose activity, negative = inhibition, hits mostly inhibitors;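 note: Gal4-VP16 expression switched on by copper sulfate through the metallothionein promoter; potency is the fitted concentration of half-maximal effect; % is set by controls: 0 for no effect and ±100 for the full control effect; nearly all actives have a fitted effect of over 50% in size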
IL1B secr inh: qHTS for Inhibitors of Inflammasome Signaling: IL-1-beta AlphaLISA Primary Screen; THP-1 LPS/ATP IL-1B secretion, AlphaLISA, 16 h; stronger effect = lower value; activity change, % at 57.5 µM; hit rate 4.7% among 360,000; AID 743279, 2014; in the data active = activity change below about -50%; inconclusive = mostly about -30% to -49%; note: % is set by controls: 0 for no effect and ±100 for the full control effect
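THP-1 cells pretreated 1 hr with compounds (up to 57.5 uM final), then stimulated with LPS (250 ng/mL final) plus ATP (1.25 mM final); secreted IL-1B measured by AlphaLISA after 16 hr, decreased signal indicating inhibition.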
SW480 rereplic: A quantitative high throughput screen for small molecules that induce DNA re-replication in SW480 colon adenocarcinoma cells. hit rate 1.8% among 340,000. AID 624297, 2012. SW480 DNA re-replication, Hoechst DNA content imaging, 48 h. Potency, µM (series often up to 46.1 µM), inactives show top-dose re-replication activation, usual class: activators; note: potency is the fitted concentration of half-maximal effect; % of control where 0% means no effect; nearly all actives have a fitted effect of over 55% in size
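Cells (250 per well) received 23 nL compound or DMSO by pin tool and were kept 48 hr at 37 C, 5% CO2. Nuclei were then stained with Hoechst for 40 min and scanned for DNA content.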
MCF10A rereplic: A quantitative high throughput screen for small molecules that induce DNA re-replication in MCF 10a normal breast cells; MCF 10A DNA re-replication, Hoechst nuclear intensity, 48 h; Potency, µM (top dose mostly 46.1 µM), inactives show at the highest dose activity, positive = re-replication, hits mostly activators; hit rate 2.9% among 350,000; note: potency is the fitted concentration of half-maximal effect; % of control where 0% means no effect; nearly all actives have a fitted effect of over 50% in size
Active calls of the source: *; ? = inconclusive; / = no result given; [ ] = another dose, or the depositor's remark. Unless noted, calls come from the whole dose curve; as a rule, active = well fitted curve in the direction sought with a large enough effect; inconclusive = small, poorly fitted or top-dose-only effect, or another doubt; inactive = no such curve, though single readings can be large; an effect the other way counts as inactive or inconclusive.

SMILES	RORg inh	Gal4-VP16 FLuc	IL1B secr inh	SW480 rereplic	MCF10A rereplic
COc1ccc([C@H]2C[C@H](n3cc(COC(=O)c4ccccc4)nn3)[C@@H](O)CN2Cc2cccs2)cc1	/	/	-1.5	/	/
C#CCOc1ccc2c(C)cc(=O)oc2c1	?	11.2%	-5.8	6.9%	-9.7%
Cc1nc(NC(=O)c2cc3c(s2)CCCCC3)sc1C(=O)N(C)C	15.8%	20.8%	-53.5*	3.7%	0.9%
CCOC(=O)c1ccc2c(c1)N(Cc1ccccc1C)C(=O)c1ccccc1S2=O (centres undefined)	-20.5%	22.4µM*	-8.3	7.2%	2.5%
C=CCn1c(NCc2ccccc2OC)nc2ccccc21	?	-9.5%	-13.2	2.7%	1.9%
O=C(N/N=C/c1cc(Br)ccc1O)c1ccncc1	6.31µM*	?	162.3	?	?
N#Cc1ccccc1NC(=O)CSc1nccn1CCc1ccccc1	41.7%	12.9%	-18.2	-6.1%	3.1%
O=C(NNc1ccc([N+](=O)[O-])cc1)c1ccco1	6.7%	-2.7%	15.2	-9.2%	0.6%
O=c1c(-c2ccccc2)nc2cncnc2n1Cc1ccccc1	15.8%	5.2%	/	/	/
CCN(CC)c1ccc(NC2=C(Cl)C(=O)c3ccccc3C2=O)cc1	?	11.2µM*	-107.8*	?	4.61µM*
O=C(CN1C(=O)NC2(CCCC2)C1=O)NNC(=O)c1ccccc1F	/	/	15.2	-4.0%	-1.8%
CCn1cc(C(=O)NCC(C)C)c(=O)c2cc(F)c(N3CCN(C(=O)c4ccco4)CC3)cc21	39.0%	-7.0%	0.9	-1.7%	?
Cc1ccc(-n2c(C)cc(/C=N/NC(=O)CC3(C)OCCO3)c2C)cc1	-22.4%	?	0.0	-2.7%[9.22 µM]	-11.8%
CC(C)(C)OC(=O)n1cc(/C=N/NC(=O)c2ccco2)c2ccccc21	?	?	-59.9*	-2.2%	-3.2%
COCCN(Cc1cc2cc(C)ccc2nc1Cl)C(=O)Nc1ccccc1C	-3.1%	1.1%	-69.6*	-3.1%	-5.1%
CCCCc1ncc(CN2CCC(n3nccc3NC(=O)C(OC)c3ccccc3)CC2)[nH]1 (centres undefined)	-30.8%	-6.1%	4.1	0.9%	-31.4%
O=C(C[C@H]1C[C@H](C(=O)N2CCCCC2)[C@@]2(CCc3ccccc3)c3[nH]c4cc(-c5ccco5)ccc4c3CCN2C1=O)NCc1ccco1	/	/	-50.6*	-22.6%[9.22 µM]	7.8%
OCC[C@@H]1C[C@H](O)[C@@H](O)[C@@]2(OCCCc3cc(Cl)ccc32)O1	/	/	-18.7	/	/
COC(=O)c1ccccc1NC(=S)NC(=O)c1ccc(C)cc1	15.8µM*	?	-0.2	-4.1%	9.4%
CCN1C(=O)[C@H]2[C@@H](c3ccc(-c4cccc(Cl)c4)c(OC)c3)N3CCC[C@@]3(C(=O)OC)[C@H]2C1=O	/	/	-50.9*	?	18.7%
Cc1cc(O)c2c(c1O)C(=O)C(O)=C(O)C2=O	-43.7%	-14.1%	/	/	/
NC(=O)c1ccc(NC(=O)C#Cc2ccccc2)cc1	?	?	-101.0*	14.6µM*	?
O=C(NNc1nc(-c2ccccc2)cs1)c1ccccc1	5.01µM*	3.98µM*	-14.3	21.3%	?
COc1ccc(C(=O)/C=C/Nc2cccc(O)c2)cc1	10µM*	2µM*	-11.0	-7.4%	0.0%
CC(=O)c1ccc(S(=O)(=O)N(C)CCCC(=O)N(C)Cc2c(F)cccc2Cl)cc1	-9.0%	4.5%	-1.6	-5.6%	-11.1%
COc1ccc(Nc2nc(Cl)nc(Nc3ccc(OC)cc3OC)n2)c(OC)c1	15.3%	-3.8%	-50.4*	1.7%	15.1%
Cc1cc(NC(=S)NC(=O)c2ccccc2)ccc1-c1cc2ccccc2oc1=O	0.398µM*	-48.2%	8.6	?	?
Cc1ccc(CC(=O)NCc2ccc(F)cc2)cc1	18.7%	-21.5%	0.0	18.4µM*	?
